# rCAG binder: r(CAG) repeat RNA binding | TO-PRO-1 dye displacement fluorescence | inhibition, % at 3 µM | 370,000 tested, 1.3% active | AID 651821;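 active = inhibition above the plate cutoff, the mean of all test compounds on that plate plus 3 SD, cut at about 35% in these data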;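 also: 0% = DMSO alone and 100% = 100 µM mitoxantrone as full dye displacement; higher means more dye released from RNA so lower well fluorescence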
# MPTP inh: blocks calcium-induced mitochondrial swelling; AID 602449; isolated mouse mitochondria, Ca2+ swelling absorbance, 30 min; 360,000 tested, 1.4% active; inhibition, % at 10 µM;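 active = inhibition of 50% or more, scaled per plate between neutral and stimulator controls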;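 also: 0% = DMSO wells given calcium and 100% = 1 mM EGTA wells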
# NR3A LBD binder: NR3A (human) ligand-binding domain modulation; NR3A LBD differential scanning fluorimetry, Tm shift; 0% = protein alone, 100% = glycine-bound protein; Tm shift relative to glycine control, % at 25 µM; AID 1259313; 340,000 tested, 2.5% active;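 active = melting temperature shift of at least 10% of the positive control shift, at one fixed dose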
# Myeloid diff MLP: myeloid differentiation induction. ER-HoxA9 myeloid progenitors, lysozyme-GFP differentiation, flow cytometry. calls only at 10 µM. 360,000 tested, 1% active. AID 624256;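 active = normalized GFP-positive differentiation at or above the plate's own cutoff, the solvent-only control mean plus 3 SD; inconclusive = no clear call, values can overlap the other calls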;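 also: cells exposed to compound for four days before flow analysis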
# FAS-TE inh: FAS thioesterase (human) inhibition | recombinant FAS-TE, OMFH fluorogenic substrate, fluorescence endpoint | inhibition, % at 15 µM | 360,000 tested, 0.67% active | AID 602261;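 active = compounds whose normalised, plate-corrected inhibition of enzyme fluorescence in the single-dose primary screen is 50% or more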;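 also: 0% = DMSO with enzyme and 100% = substrate without enzyme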
# MPTP counter: membrane potential counter-screen of mitochondrial pore inhibitors; isolated mitochondria, Rhodamine 123 fluorescence; inhibition, % at 10 µM; 5,000 tested, 78% active; AID 624504; shares compounds with MPTP inh; in the data active = inhibition above about 22%;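 also: 0% = DMSO vehicle and 100% = positive control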
# MPTP abs DR: MPTP inhibition, dose response swelling confirmation | IC50, µM | isolated mitochondria swelling, absorbance | shares compounds with MPTP inh | 780 tested, 58% active; in the data active = IC50 below about 20 µM
# MPTP counter DR: MPTP inhibitor counter-screen activity, dose response; shares compounds with MPTP inh; isolated mitochondria counterscreen, fluorescence read-out; IC50, µM; 780 tested, 49% active; in the data active = IC50 below about 80 µM
# An asterisk follows results filed as active; i = inactive; u = inconclusive; x = not tested or not shown; + = active, no number. A selection: hits, their analogues and other compounds. The true share with any hit is near 5.7%.
SMILES,rCAG binder,MPTP inh,NR3A LBD binder,Myeloid diff MLP,FAS-TE inh,MPTP counter,others
O=C(NCc1ccccc1F)Nc1ccc([N+](=O)[O-])cc1,-1,94*,-8,i,10,89*,
CCCCN1CNC(=S)N(c2ccc(C(=O)OCC)cc2)C1,-2,-1,0,i,-3,x,
CC1=CC[C@@]23CCCN2C(=O)CCC[C@H]3C1,5,-1,-2,i,-8,x,
O=C(CCN1C(=O)/C(=C/c2ccccc2)SC1=S)N1CCCCCC1,1,77*,-3,u,8,82*,
CC1CCCN(c2nc(-c3cccnc3)nc3scc(-c4ccccc4)c23)C1 (centres undefined),4,73*,12*,i,24,-2,MPTP abs DR=7*;MPTP counter DR=>80
S=C(NCC1CCCCC1)Nc1cccnc1,-2,1,8,i,-8,x,
c1ccc(C(Cc2nc(-c3ccncc3)no2)c2ccccc2)cc1,-3,78*,0,i,15,72*,
NS(=O)(=O)c1cccc(NC(=O)CSc2nc3ccccc3[nH]2)c1,1,2,0,i,-4,x,
Cc1ccc(Cl)cc1NC(=O)c1cc2ccccc2cc1O,24,99*,30*,i,14,74*,
CCCC[C@H](CN[C@@H](CNC)[C@H](C)CC)NCCC12CCC(CC1)C2,5,100*,5,u,-3,-17,MPTP abs DR=6.1*;MPTP counter DR=>80
Cc1nn(-c2ccc(Cl)cc2)c2[nH]c(CCl)cc(=O)c12,28,81*,-1,i,1,81*,
COc1ccccc1C1C(C(=O)c2ccco2)=C(O)C(=O)N1c1cc(C)on1 (centres undefined),2,-1,0,i,-3,x,
Cc1ccccc1CN1CCN(C(=O)[C@H]2O[C@@H](n3cnc4c(N)ncnc43)[C@H](O)[C@@H]2O)CC1,4,0,x,i,-8,x,
CC(=O)c1cccc(NC(=O)Nc2cnn(Cc3ccc(Cl)cc3Cl)c2)c1,9,73*,14*,i,15,71*,
COC(C(=O)Nc1c(F)cccc1F)c1ccccc1 (centres undefined),-1,0,1,i,-2,x,
CSc1cccc(NC(=O)CCCOc2ccc(Cl)cc2C)c1,0,75*,9,i,28,81*,
Cc1nc2c(Br)cc(Br)cc2cc1O,6,99*,24*,i,-10,97*,
C[C@H]1c2cccc(O)c2C(O)=C2C(=O)[C@]3(O)C(O)=C(C(N)=O)C(=O)[C@@H](N(C)C)C3[C@@H](O)C21 (some centres undefined),9,86*,3,i,2,4,
Cc1ccc2[nH]c(=O)c(CN(CCCN(C)C)C(=S)NCCc3ccccc3)cc2c1,-1,86*,1,i,0,-10,MPTP abs DR=12*;MPTP counter DR=>80
O=C(Nc1ccc(S(=O)(=O)N2CCOCC2)cc1)c1ccc(S(=O)(=O)N2CCOCC2)cc1,1,0,-5,i,5,x,
CC1CCN(c2c3c(nc4ncnn24)CCCC3)CC1,-1,x,x,x,x,x,
FC(F)(F)c1cc(-c2ccccc2)nc(NC2CCCC2)n1,-1,2,2,i,21,x,
CCOCCCNC(=O)C(c1ccc(Cl)cc1)N(Cc1cccs1)C(=O)CNC(C)=O (centres undefined),-8,2,1,i,-7,x,
COc1ccc(NC(=O)CSc2ncccn2)cc1S(=O)(=O)N1CCCCC1,6,0,0,i,-12,x,
O=C(O)c1ccc(Nc2nc(-c3ccccc3)cs2)cc1,13,1,4,i,-4,x,
SMILES,rCAG binder,MPTP inh,NR3A LBD binder,Myeloid diff MLP,FAS-TE inh,MPTP counter,others
CCN(CC)c1ccc(/C=C2\C(=O)c3ccc(C(=O)O)cc3C2=O)cc1,25,70*,5,i,-9,-33,
CCNC(=S)Nc1cc2oc3ccccc3c2cc1OC,10,2,7,i,8,x,
Cc1ccc(S(=O)(=O)N2C[C@@H]3c4ccccc4N(S(=O)(=O)c4ccc(C)cc4)[C@@H]3[C@@H](C)C2CC(=O)c2ccccc2)cc1 (some centres undefined),15,1,3,i,29,x,
O=S1(=O)CCN(C2CC2)CC1,2,0,x,i,-5,x,
COc1ccc(CNS(=O)(=O)CC2NCc3cc(OC)ccc32)cc1 (centres undefined),8,x,x,x,x,x,
COc1ccc(OC)c(C2=NOC(C(=O)Nc3ccccc3SC)C2)c1 (centres undefined),-4,-1,0,i,10,x,
Cc1ccc(NC(=O)COc2cccc(/C=C3\SC(=S)N(CCC(=O)O)C3=O)c2)cc1Cl,23,51*,-3,i,11,26*,
O=[N+]([O-])c1ccc(N/N=C/c2ccccc2)c(F)c1,12,83*,36*,i,26,80*,
Cc1ccc(-c2csc(N3CCC(NS(=O)(=O)c4ccc5c(c4)OCCO5)CC3)n2)cc1,14,95*,-2,i,23,95*,
CC1OC2(OC1C)C(=O)Nc1ccccc12 (centres undefined),-3,+,-1,i,-5,-3,MPTP abs DR=>100;MPTP counter DR=>80
Cn1c(=O)oc2cc(S(=O)(=O)N3CCN(C(=O)C4CCCO4)CC3)ccc21 (centres undefined),1,x,x,x,x,x,
CCOc1cc(S(=O)(=O)NCc2cccs2)ccc1Cl,2,-5,-7,i,5,x,
COc1ccc(Br)c(/C=N/NC(=O)COc2ccc(-c3ccccc3)cc2)c1,4,2,-8,i,18,x,
N#C/C(=C\c1ccc(O)cc1)c1nc2ccccc2o1,14,87*,8,i,-4,90*,
Cc1cc(C)cc(N(C(=O)Cc2cccs2)C(C(=O)NC2CCCCC2)c2ccccn2)c1 (centres undefined),-7,4,0,i,11,x,
CCCCc1c(-c2ccccc2OC)ncn1C1CCCCC1,-1,x,x,x,x,x,
CCCCc1c(-c2ccccc2OC)ncn1Cc1ccc(-c2ccccc2)cc1,1,78*,x,i,4,116*,
COc1ccc(NC(=S)N(Cc2ccc(C(=O)O)cc2)Cc2ccc(OC)c(OC)c2)cc1,9,0,2,i,0,x,
Cc1nc(C(=O)Nc2ccccc2Cl)cc2c1[nH]c1ccccc12,-57,55*,1,i,2,11,MPTP abs DR=>100;MPTP counter DR=>80
COc1cc(/C=N/NC(=O)C2c3ccccc3Oc3ccccc32)ccc1O,17,83*,-7,i,0,-19,MPTP abs DR=16*;MPTP counter DR=>80
OC(c1ccccc1)(c1ccccc1)C1CCN(CCCOc2cccc(C(F)(F)F)c2)CC1,1,x,x,x,x,x,
Cc1cc(SCC(=O)N/N=C/c2ccc(O)c(O)c2)nc2ccccc12,13,1,6,i,0,x,
Cc1ncc(CO)c(/C=N/NC(=S)Nc2ccc(Cl)c(Cl)c2)c1O,24,87*,23*,i,12,70*,
O=C(NCc1csc2ccccc12)Nc1cc(Cl)cc(Cl)c1,4,86*,21*,i,4,76*,
